Assay outcomes deposited in PubChem BioAssay by The Scripps Research Institute Molecular Screening Center.
ssDAF-12 act – activators of S. stercoralis DAF-12 nuclear receptor; HEK293 ssDAF-12/GRIP1 lit1-tk-luc reporter, luminescence; % of 3 µM dafachronic acid response; activation, % at 6.8 µM; actives 1% (n = 370,000);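 active = activation above the mean over all tested compounds plus 3 SD, cut at about 0.9% in these data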;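 also: 0% = DMSO-only wells and 100% = 3 µM delta7-dafachronic acid wells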
DAX1 StAR inh – blocks DAX1 repression of SF-1 activated StAR promoter. HEK293T StAR-luciferase reporter, SF-1/DAX-1 repression relief. inhibition, % at 6.8 µM. actives 1.1% (n = 370,000). AID 652010;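 active = inhibition above the mean over all tested compounds plus 3 SD, cut at about 3.6% in these data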;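 also: 0% = DAX-1 cells with DMSO and 100% = cells lacking DAX-1 with DMSO; higher inhibition means more luminescence from relief of DAX-1 repression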
SMARCA2 activ – activators of SMARCA2 function | MG213 cells, MMTV-luciferase reporter, dexamethasone, overnight | activation, % at 9.1 µM | actives 1% (n = 370,000); in the data active = activation above about 7.8%;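 also: 0% = vehicle wells and 100% = reference activator wells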
hgDAF-12 ag – hgDAF-12 agonism, primary luciferase screen; HEK293 GAL4-hgDAF12 UAS-luciferase reporter, agonist luminescence; normalized to butyrate control; activation, % at 6.8 µM; actives 1.8% (n = 370,000); AID 687014;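 active = activation above a cutoff set at the mean of all screened compounds plus 3 SD, cut at about 10% in these data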;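 also: 0% = DMSO wells and 100% = sodium butyrate wells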
hcDAF12 agonist – activates DAF-12 receptor from parasite H. contortus. actives 1.4% (n = 370,000). HEK293 hcDAF-12 lit1-tk-luc reporter, luminescence; 0% DMSO, 100% Δ7-dafachronic acid. activation, % at 6.8 µM;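 active = activation above the mean of all tested compounds plus 3 SD, cut at about 5.5% in these data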;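 also: 100% = response to 3 µM Δ7-dafachronic acid high control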
An asterisk follows results filed as active; x = not tested or not shown. Hits are enriched below; roughly 4.2% of the tested compounds scored in any of these assays.

SMILES | ssDAF-12 act | DAX1 StAR inh | SMARCA2 activ | hgDAF-12 ag | hcDAF12 agonist
Cc1cc(C)n2cc(CSc3nc4ccccc4s3)nc2n1 | 0.0 | 1.7 | 1.8 | 5.1 | 5.7*
Fc1ccc(F)c(C2=NNC(=NCC3CCCO3)SC2)c1 (stereo not drawn) | 0.1 | 1.0 | -2.0 | 11.8* | 5.0
Cc1cccc(C)c1NC(=O)C(c1ccncc1)n1c(=O)c(-c2ccco2)nc2ccccc21 (stereo not drawn) | 2.1* | 1.9 | -0.4 | 4.9 | 5.0
Cc1cc(N/C=C\c2nnnn2-c2ccccc2)no1 | -0.3 | -0.7 | 3.3 | 5.8 | 1.3
CCN1C(=O)C(CC(=O)Nc2ccc(OC)cc2)N(Cc2cccnc2)C1=S (stereo not drawn) | 2.7* | -0.5 | -1.5 | -0.5 | -1.9
O=[N+]([O-])c1ccc(/C=N/Nc2ccc3ccccc3c2)o1 | -0.1 | -1.5 | 2.5 | 4.3 | 6.4*
O=C(Nc1ccc(CN2CCOCC2)cc1)c1cc2ccccc2o1 | -0.5 | 3.6* | 0.6 | 8.1 | 5.5
CCOC(=O)[C@]12CCCC=C1N(Cc1ccc(OC)cc1)C(=O)[C@@H]2CC(=O)N1CCCCC1 | -0.8 | -1.5 | -3.5 | -2.4 | -0.8
Cc1ccc2c(c1)=N/C(=N\c1[nH]c(O)c3ccccc13)N=2 | -0.4 | 0.6 | 3.0 | 3.7 | 4.2
CCN(Cc1ccccc1)S(=O)(=O)c1ccc(C(=O)N(CCCN(C)C)c2nc3c(F)cccc3s2)cc1 | -1.1 | 0.8 | -1.4 | 1.0 | 5.7*
COc1ccc(/C=C2\CCC(C3CCCC3)C2=O)c(OC)c1OC (stereo not drawn) | -0.5 | 0.3 | -2.8 | 2.0 | -0.7
O=C(CCc1ccccc1)Nc1cc2c(cc1Cl)OCCO2 | 1.2* | 3.9* | 3.3 | 10.3 | 2.5
N/C(Cc1ccc(Cl)cc1Cl)=N\OC(=O)c1ccccc1F | -1.5 | 0.3 | 3.0 | 3.6 | 6.0*
O=C(NNC(=O)c1cccs1)c1cccc(F)c1 | 1.3* | 0.9 | -0.1 | -2.0 | 2.1
CN1N=C(/C=C/c2ccccc2)CCC1=O | -0.8 | 1.7 | 7.0 | 3.1 | 1.1
Nc1nc(CSc2ccccn2)nc(Nc2ccccc2)n1 | 0.7 | 3.5 | -0.8 | 10.9* | 4.7
O=C(Nc1ccc(F)cc1)Nc1ccccc1F | -0.8 | 1.0 | 3.8 | 11.1* | 2.9
O=C(Cn1nnc2ccccc21)NCc1ccccc1 | -0.7 | 1.4 | 2.9 | 10.8* | 2.8
CCOc1ccc(/C=C2/SC(=O)NC2=S)cc1 | 0.2 | 0.3 | 3.7 | 3.6 | 2.5
NC(=O)c1ccsc1NC(=O)COC(=O)c1ccc(Cl)nc1 | -1.1 | 1.2 | -1.1 | 0.2 | -1.6
O=C1c2cccc3cccc(c23)C(=O)C1(O)O | -1.1 | -0.1 | -1.5 | 0.0 | 5.8*
CC1=C(C(=O)N(C)C)CC(CC(=O)NC2CCCCC2)C(=O)N1CCC1=CCCCC1 (stereo not drawn) | -0.7 | 2.5 | 2.2 | 5.5 | 0.3
CC(=O)c1cccc(NC(=O)/C(=C\c2cccnc2)NC(=O)c2ccc(C)cc2)c1 | -1.2 | -0.4 | -2.1 | 1.2 | 0.3
O=C1/C(=C/c2ccc([N+](=O)[O-])cc2)C=C(c2ccccc2)N1c1ccccc1 | 0.0 | -0.8 | -0.3 | 0.1 | 1.8
O=C(N/N=C/c1ccccc1)c1[nH]c2ccc(Br)cc2c1-c1ccccc1 | 0.3 | 0.2 | -1.8 | 1.0 | 0.4
SMILES | ssDAF-12 act | DAX1 StAR inh | SMARCA2 activ | hgDAF-12 ag | hcDAF12 agonist
COC(=O)[C@]12C[C@H](CC(=O)NCc3cccs3)C(=O)N(Cc3ccccc3)C1=C[C@H](C(C)C)O[C@@H]2C1CC1 | -1.0 | 0.2 | -0.1 | 4.5 | -2.0
COc1ccc([C@H]2CC(=O)C[C@@H](CCn3cc(-c4nccn4C)nn3)O2)cc1 | -0.6 | -0.3 | -4.2 | -1.7 | -1.3
O=C(NCc1ccc(Cl)cc1)C(=O)NCC1OCCN1C(=O)c1cccs1 (stereo not drawn) | -1.2 | 0.1 | -2.9 | 0.0 | 6.2*
CC(=O)NC(=S)Nc1sc2c(c1C#N)CCCCC2 | 0.1 | 1.8 | 5.0 | 11.9* | 3.1
COc1ccc(N2C(=O)/C(=C/c3ccc([N+](=O)[O-])cc3)C=C2c2ccccc2)cc1 | 1.2* | 0.6 | 1.3 | 0.3 | -1.6
O=C(CNC(=O)c1ccc(Cl)cc1)OCc1nc2ccccc2s1 | -0.3 | 0.3 | 2.2 | 9.0 | 6.2*
NC(=O)c1ccsc1NC(=O)COC(=O)c1cccnc1Cl | -0.4 | 1.2 | -1.4 | 10.7* | 1.0
CCN(Cc1ccccc1)S(=O)(=O)c1cn(C)cn1 | -1.0 | -0.2 | 1.1 | 12.6* | -0.2
COC(=O)c1cccc(NC(=O)c2cc3ccccc3o2)c1 | 0.3 | 2.2 | 2.8 | 12.1* | 2.9
Cc1ccc(CNC(=O)c2cnc3ccccc3n2)cc1 | 0.0 | 0.1 | 3.6 | 0.2 | 0.0
C[C@@H]1CN([C@@H](C)CO)C(=O)c2cccc(NC(=O)Nc3cccc4ccccc34)c2O[C@H]1CN(C)S(=O)(=O)c1ccc2c(c1)OCCO2 | -1.5 | x | x | 0.2 | -2.1
N/C(Cc1cccc2ccccc12)=N\O | -0.4 | 0.7 | -0.6 | 2.1 | 5.7*
Cc1cccc(CCNC(=O)c2ccc3c(c2)ncn3C2CCCCC2)c1 | -1.2 | 0.8 | 0.2 | -0.2 | -0.9
C=CCC(=O)NC(C)c1cnn(-c2ccccc2C)c1C (stereo not drawn) | 1.0* | -0.5 | 4.2 | 2.4 | 3.1
Cn1c(Cc2c[nH]c3ccccc23)n[nH]c1=S | 1.0* | 0.7 | 1.2 | 1.2 | 4.1
COc1ccc(-c2cn3ccccc3n2)cc1[N+](=O)[O-] | -0.7 | -0.1 | 3.8 | 11.3* | 1.8
O=C(Nc1ccc2c(c1)OCO2)c1cnccn1 | -0.9 | 1.8 | 5.1 | 7.2 | 0.8
CC[C@@H]1[C@H]2CCCC(=O)N3CC[C@@H](C[C@@H]1OC(=O)NCc1ccccc1)[C@@H]23 | -1.4 | -0.4 | 0.1 | -0.8 | -1.4
O=C(CCNS(=O)(=O)c1ccc2[nH]c(=O)oc2c1)Nc1cccc(Br)c1 | -1.4 | -0.3 | 7.8* | -0.5 | 0.0
CN(Cc1ccccc1F)C(=O)C1CCCN(c2ncccn2)C1 (stereo not drawn) | -1.0 | -0.8 | -5.8 | 2.6 | -1.8
Cc1ccc(NS(=O)(=O)c2ccc(Br)s2)nc1 | 1.3* | 0.3 | 0.6 | -3.0 | -0.7
COC(=O)[C@]12C[C@H](CC(=O)NCCc3ccccc3OC)C(=O)N(CCc3ccc(OC)c(OC)c3)C1=C[C@H](C(C)C)O[C@@H]2C1CC1 | -1.3 | -1.3 | -2.8 | -2.1 | -1.7
C=CCOc1nc(-c2ccccc2Cl)nc2ccccc12 | 1.4* | 0.1 | -2.9 | 0.7 | 2.3
CN1C(=O)C(=O)N2C(=C[C@]3(c4c[nH]c5ccccc45)c4ccccc4N[C@H]23)C1=O | 0.0 | x | x | 1.6 | 4.0
CCOC(=O)[C@@]12CCCC3=C1N(CCC3)C(=O)[C@H]2CC(=O)NCCc1ccccc1OC | -1.2 | -0.1 | -3.1 | -3.1 | -1.7
CCOC(=O)[C@@H]1c2[nH]c3ccccc3c2C[C@@]2(C(=O)OC)C=CCN12 | 1.5* | 0.1 | -1.3 | 0.7 | 2.9
